Source: PubChem BioAssay
For some of these results: Measured potencies and affinities stand elsewhere. This is one part of the list. Activity calls are given as the source filed them.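 The calls were made as follows, unless noted: active = fitted half-maximal concentration within 10 nM to 100 µM, steepness 0.5 to 2, significant signal drop, low assay interference; inactive = the rest.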

Tests used:
[1] = target: Cell division control protein 42 homolog (Homo sapiens) (UniProt P60953); test: inhibition of fluorescent GTP binding to constitutively active Cdc42 – biochemical, multiplex bead flow cytometry, Bodipy-FL-GTP, dose response (AID 1333;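 active = fitted half-maximal concentration within the tested dose range, moderate curve steepness, a statistically real signal drop, and little compound fluorescence or tag-binding interference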)
Sequence of Cell division control protein 42 homolog (Homo sapiens) (P60953 whole entry, looked up): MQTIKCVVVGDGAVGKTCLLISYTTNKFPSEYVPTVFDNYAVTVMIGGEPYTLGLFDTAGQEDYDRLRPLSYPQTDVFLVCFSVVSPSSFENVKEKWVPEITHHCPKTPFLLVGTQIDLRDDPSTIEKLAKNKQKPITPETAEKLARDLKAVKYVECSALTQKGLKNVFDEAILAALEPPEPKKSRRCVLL

[2] = target: Cell division control protein 42 homolog (Homo sapiens) (UniProt P60953); test: inhibition of fluorescent GTP binding to wildtype Cdc42 – biochemical, multiplex bead flow cytometry, Bodipy-FL-GTP, dose response (AID 1334;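 active = fitted half-maximal concentration within the tested range, moderate curve steepness, significant signal drop, and little compound fluorescence or bead-linkage interference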); conditions: bead-based flow cytometry, Bodipy-FL-GTP binding to GST-Cdc42; at 100 µM (top of the series) unless noted
[3] = target: GTPase HRas (Homo sapiens) (UniProt P01112); test: Ras wt fluorescent GTP loading blockade – biochemical, wildtype, multiplex bead flow cytometry, dose response (AID 1335); conditions: bead-based flow cytometry, Bodipy-GTP binding to GST-Ras; at 100 µM (top of the series) unless noted
Sequence of GTPase HRas (Homo sapiens) (P01112 whole entry, looked up): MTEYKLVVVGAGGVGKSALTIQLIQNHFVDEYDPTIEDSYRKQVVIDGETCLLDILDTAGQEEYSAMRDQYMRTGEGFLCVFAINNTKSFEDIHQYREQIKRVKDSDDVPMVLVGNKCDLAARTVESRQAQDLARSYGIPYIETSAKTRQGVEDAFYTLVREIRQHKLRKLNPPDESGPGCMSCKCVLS

[4] = test system: Ras-related protein Rab-7a (dog), GTP binding; test: blockers of fluorescent GTP binding to Rab7 – biochemical, wildtype, multiplex bead flow cytometry, dose response (AID 1336; call rule not given here)
[5] = target: GTPase HRas (Homo sapiens) (UniProt P01112); test: blockade of GTP loading onto mutant Ras – biochemical, activated mutant, multiplex bead flow cytometry, dose response (AID 1341;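 active = dose-response curve with midpoint inside the tested range, moderate steepness, significant amplitude and little compound fluorescence or bead-attachment interference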;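 also: GST-tagged constitutively activated Ras mutant immobilized on beads and multiplexed with other GTPases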)
[6] = target: Ras-related C3 botulinum toxin substrate 1 (Homo sapiens) (UniProt P63000); test: inhibition of wildtype Rac1 nucleotide loading – biochemical, multiplex bead flow cytometry, dose response (AID 1340;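 active = dose curve with midpoint inside tested range, moderate steepness, plateau gap beyond fit error, low compound glow and bead-link interference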); conditions: GST-Rac1 beads, Bodipy-FL-GTP binding; at 100 µM (top of the series) unless noted
[7] = hit retest on RPL19A-GFP reporter strain – cell-based, S. cerevisiae, flow cytometry, cherry picks, mother/daughter gates, confirmation (AID 2270;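 active = GFP response below 50% of the DMSO control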); conditions: 3 h, at 10 µM, stronger effect = lower value, 100 = same GFP as DMSO wells
[8] = yeast TOR pathway reporter LAP4-GFP change – cell-based, cherry picks, flow cytometry, mother/daughter gates, confirmation (AID 2271;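 active = GFP response above 150% of the DMSO control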;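 also: ratio of sample to DMSO plate mean so 100% equals DMSO level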); conditions: S. cerevisiae LAP4-GFP strain, 3 h, at 10 µM, stronger effect = higher value, 100 means same as DMSO control
[9] = TOR pathway reporter MEP2-GFP, retest of hits – S. cerevisiae, flow cytometry GFP, cherry picks, confirmation (AID 2272;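 active = GFP response above 150% of the DMSO control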;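 also: ratio of well signal to plate DMSO mean so 100% equals DMSO level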); conditions: S. cerevisiae MEP2-GFP strain, 3 h, at 10 µM, stronger effect = higher value
[10] = yeast AGP1-GFP fluorescence change, single-dose – cell-based, flow cytometry, S. cerevisiae, cherry picks, confirmation (AID 2273;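 active = GFP response above 150% of the DMSO level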;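 also: median GFP channel fluorescence over the whole cell population gate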); conditions: S. cerevisiae AGP1-GFP strain, 3 h, at 10 µM
[11] = TOR pathway CIT2 reporter hit retest – S. cerevisiae, GFP fusion, cherry picks, mother/daughter gates, confirmation (AID 2274;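 active = GFP response above 150% of the DMSO level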); conditions: S. cerevisiae CIT2-GFP strain, flow cytometry, 3 h, at 10 µM, stronger effect = higher value
[12] = target: Regulator of G-protein signaling 16 (Homo sapiens) (UniProt O15492); test: small molecules altering RGS protein interactions with GNAO1 – biochemical, multiplexed beads, flow cytometry, RGS4/7/8/16/19, primary screen (AID 1504); conditions: multiplexed bead flow cytometry, measured here: RGS16 interaction, at 10 µM;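 also: fluorescently labeled Galpha-o bound to GDP with aluminium fluoride binding biotinylated RGS beads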
[13] = target: Regulator of G-protein signaling 19 (Homo sapiens) (UniProt P49795); test: as above; conditions: multiplexed bead flow cytometry, measured here: RGS19 interaction, at 10 µM
[14] = target: Regulator of G-protein signaling 7 (Homo sapiens) (UniProt P49802); test: as above; conditions: multiplexed bead flow cytometry, measured here: RGS7 interaction, at 10 µM
[15] = target: Regulator of G-protein signaling 8 (Homo sapiens) (UniProt P57771); test: as above; conditions: multiplexed bead flow cytometry, measured here: RGS8 interaction, at 10 µM
[16] = interference with biotin-avidin bead interaction – biochemical, flow cytometry, bead-based, counter-screen for RGS protein interaction modulators (AID 1783;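 active = inhibition above 50%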;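 also: median green fluorescence of gated singlet beads compared with DMSO control wells; 0% = DMSO wells and 100% = complete loss of bead fluorescence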); conditions: streptavidin beads, fluorescein-biotin binding; at 10 µM, stronger effect = higher value
[17] = target: Guanine nucleotide-binding protein G(o) subunit alpha (Homo sapiens) (UniProt P09471); test: retest of RGS8-Galphao interaction hits – biochemical, multiplexed bead flow cytometry, single concentration, confirmation (AID 1836; in the data active = binding response below about 72% or above about 130%; inactive = in between;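 also: Galphao activated as GDP AlF4 complex before binding bead RGS8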); conditions: bead-based flow cytometry RGS8-Galphao binding, fluorescence; at 10 µM; actives lie on both sides
Sequence of Guanine nucleotide-binding protein G(o) subunit alpha (Homo sapiens) (P09471 whole entry, looked up): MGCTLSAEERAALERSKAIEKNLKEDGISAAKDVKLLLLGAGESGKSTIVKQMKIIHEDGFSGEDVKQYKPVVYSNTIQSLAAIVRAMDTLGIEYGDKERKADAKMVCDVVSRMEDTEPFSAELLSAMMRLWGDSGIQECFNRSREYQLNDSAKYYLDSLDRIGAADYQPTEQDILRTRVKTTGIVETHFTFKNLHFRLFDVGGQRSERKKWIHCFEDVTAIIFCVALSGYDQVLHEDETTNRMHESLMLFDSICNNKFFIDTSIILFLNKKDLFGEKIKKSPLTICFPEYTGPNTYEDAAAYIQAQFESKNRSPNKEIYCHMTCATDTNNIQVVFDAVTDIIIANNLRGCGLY

[18] = target: Guanine nucleotide-binding protein G(o) subunit alpha (Homo sapiens) (UniProt P09471); test: retest of RGS7-Galphao interaction hits – biochemical, multiplexed bead flow cytometry, single concentration, confirmation (AID 1837; in the data active = response below about 75% or above about 130%; inactive = in between;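 also: fluorescent Galphao activated with GDP and aluminum fluoride binding bead-coupled RGS7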); conditions: bead-based flow cytometry RGS7-Galphao binding; at 10 µM; actives lie on both sides
[19] = target: Regulator of G-protein signaling 16 (Homo sapiens) + Guanine nucleotide-binding protein G(o) subunit alpha (Homo sapiens) (UniProt O15492+P09471); test: RGS16 and Galphao interaction regulators – biochemical, single concentration, multiplexed bead flow cytometry, confirmation (AID 1838; in the data active = response below about 74% or above about 130%; inactive = in between;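 also: Galphao activated as the GDP aluminium fluoride complex binding bead-coupled RGS16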); conditions: bead-based flow cytometry, at 10 µM, actives lie on both sides
Sequence of Regulator of G-protein signaling 16 (Homo sapiens) + Guanine nucleotide-binding protein G(o) subunit alpha (Homo sapiens) (O15492 whole entry, looked up): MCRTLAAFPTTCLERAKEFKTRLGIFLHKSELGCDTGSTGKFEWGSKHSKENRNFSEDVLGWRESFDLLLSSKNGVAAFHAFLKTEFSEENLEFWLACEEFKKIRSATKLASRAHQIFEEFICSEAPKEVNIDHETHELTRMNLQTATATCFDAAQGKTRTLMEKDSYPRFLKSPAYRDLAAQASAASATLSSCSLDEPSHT
Sequence of Regulator of G-protein signaling 16 (Homo sapiens) + Guanine nucleotide-binding protein G(o) subunit alpha (Homo sapiens) (P09471 whole entry, looked up): as the sequence (P09471 whole entry, looked up) above

[20] = target: Guanine nucleotide-binding protein G(o) subunit alpha (Homo sapiens) (UniProt P09471); test: RGS4 and Galphao interaction regulators – biochemical, single concentration, multiplexed bead flow cytometry, confirmation (AID 1840; in the data active = binding response below about 74% or above about 130%; inactive = in between); conditions: at 10 µM, actives lie on both sides
[21] = target: Guanine nucleotide-binding protein G(o) subunit alpha (Homo sapiens) + Regulator of G-protein signaling 19 (Homo sapiens) (UniProt P09471+P49795); test: RGS19 interaction with Gαo, hit retest – biochemical, single point, multiplexed bead flow cytometry, confirmation (AID 1841; in the data active = response below about 50% or above about 160%; inactive = in between;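 also: 100% = no compound control and 0% = blank background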); conditions: bead-based flow cytometry RGS19-Galphao binding; at 10 µM; actives lie on both sides
Sequence of Guanine nucleotide-binding protein G(o) subunit alpha (Homo sapiens) + Regulator of G-protein signaling 19 (Homo sapiens) (P09471 whole entry, looked up): as above
Sequence of Guanine nucleotide-binding protein G(o) subunit alpha (Homo sapiens) + Regulator of G-protein signaling 19 (Homo sapiens) (P49795 whole entry, looked up): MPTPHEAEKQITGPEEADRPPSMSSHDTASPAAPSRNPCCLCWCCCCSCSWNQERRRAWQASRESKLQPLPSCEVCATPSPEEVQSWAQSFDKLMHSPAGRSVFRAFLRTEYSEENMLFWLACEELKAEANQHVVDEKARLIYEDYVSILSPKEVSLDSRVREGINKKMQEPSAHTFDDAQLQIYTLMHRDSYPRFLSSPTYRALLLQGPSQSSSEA

[22] = measured here: daughter cell gate
[23] = measured here: mother cell gate

Q: With `COc1ccc(C(=O)/C=C/Nc2ccc(S(=O)(=O)Nc3nc(C)cc(C)n3)cc2)cc1OC` as the molecule, how does the outcome [1] read?
A: The outcome was “inactive”.

Q: What about the fluorescence, percent of control (lower = inhibition) [2] of the same molecule?
A: Its fluorescence, percent of control (lower = inhibition) is 39.1%.

Q: What about the GTP binding, percent of control [3] of the same molecule?
A: Its GTP binding, percent of control is 80%.

Q: What about the outcome [4] of the same molecule?
A: Its outcome is “inactive”.

Q: What about the outcome [5] of the same molecule?
A: Its outcome is “inactive”.

Q: With `COC(=O)c1ccc2nc(Nc3nc4c(F)cc(F)cc4s3)sc2c1` as the molecule, how does the outcome [1] read?
A: Its outcome is “inactive”.

Q: And the fluorescence, percent of control (lower = inhibition) [2]?
A: The fluorescence, percent of control (lower = inhibition) was 33.7%.

Q: And the GTP binding, percent of control [3]?
A: The GTP binding, percent of control was 85.9%.

Q: What about the outcome [4] of the same molecule?
A: Its outcome is “inactive”.

Q: What about the GTP binding signal, raw median fluorescence (lower = inhibition) (MCF (arbitrary fluorescence units)) [6] of the same molecule?
A: The GTP binding signal, raw median fluorescence (lower = inhibition) (MCF (arbitrary fluorescence units)) was 286.

Q: What about the outcome [5] of the same molecule?
A: The outcome was “inactive”.

Q: And the GFP response vs DMSO [7]?
A: The GFP response vs DMSO was 98.2% (inactive).

Q: What about the GFP response vs DMSO [7, 22] of the same molecule?
A: Its GFP response vs DMSO is 97.3%.

Q: And the GFP response vs DMSO [7, 23]?
A: The GFP response vs DMSO was 98.3%.

Q: What about the GFP response relative to DMSO [8] of the same molecule?
A: The GFP response relative to DMSO was 91.2% (inactive).

Q: What about the GFP response relative to DMSO ([8]; measured here: daughter cell gate response) of the same molecule?
A: Its GFP response relative to DMSO is 90.4%.

Q: What about the GFP response relative to DMSO ([8]; measured here: mother cell gate response) of the same molecule?
A: The GFP response relative to DMSO was 93%.

Q: What about the GFP response vs DMSO [9] of the same molecule?
A: The GFP response vs DMSO was 101% (inactive).

Q: And the GFP response, % of DMSO [10]?
A: The GFP response, % of DMSO was 102% (inactive).

Q: What about the GFP response, % of DMSO [11] of the same molecule?
A: The GFP response, % of DMSO was 99.7% (inactive).

Q: What about the GFP response, % of DMSO [11, 22] of the same molecule?
A: Its GFP response, % of DMSO is 98.4%.

Q: And the GFP response, % of DMSO [11, 23]?
A: The GFP response, % of DMSO was 98.7%.

Q: With `NC(=S)N=Nc1c(O)[nH]c2ccc(F)cc12` as the molecule, how does the outcome [1] read?
A: The outcome was “inactive”.

Q: And the fluorescence, percent of control (lower = inhibition) [2]?
A: The fluorescence, percent of control (lower = inhibition) was 30.2%.

Q: What about the GTP binding, percent of control [3] of the same molecule?
A: The GTP binding, percent of control was 64.9%.

Q: And the outcome [4]?
A: The outcome was “inactive”.

Q: What about the outcome [5] of the same molecule?
A: Its outcome is “inactive”.

Q: What does the source list for `O=C(OCC1O[C@@H](OC(=O)c2cc(O)c(O)c(O)c2)[C@@H](OC(=O)c2cc(O)c(O)c(O)c2)[C@@H](OC(=O)c2cc(O)c(O)c(O)c2)[C@@H]1OC(=O)c1cc(O)c(O)c(O)c1)c1cc(O)c(O)c(O)c1` (stereo partly drawn)?
A: outcome [1]: inactive; fluorescence, percent of control (lower = inhibition) [2]: 21.1%; GTP binding, percent of control [3]: 58.6%; outcome [4]: inactive; GTP binding signal, raw median fluorescence (lower = inhibition) (MCF (arbitrary fluorescence units)) [6]: 145; outcome [5]: inactive; RGS16–Galpha-o binding response [12]: 51.1%; RGS19–Galpha-o binding response [13]: -410%; RGS7–Galpha-o binding response [14]: 20.5%; RGS8–Galpha-o binding response [15]: 46.9%; inhibition [16]: -1.9% (inactive); binding response (% of control) [17]: 35.2% (active); response (percent of control binding) [18]: -10.3% (active); response (% of control binding) [19]: 29.8% (active); binding response (% of control) [20]: -1.02% (active); response (percent of control binding) [21]: 46.8% [inhibitor] (active)
